Experimental findings from PubChem BioAssay (NCI) are described below.

Structures are written as SMILES. Compounds without any hit were thinned out: in the full panel of roughly 83,000, 20% have a hit.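 Compound tested at a single concentration for 48 hours in 96-well plates; a percent growth value below 10 was scored as active.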 A number with no mark means an inactive call. Calls of active or inactive are those of the source.

Among the test systems are NCI/ADR-RES ovarian; T-47D breast; BT-549 breast; MDA-MB-435 melanoma; SW-620 colon; MCF7 breast; HCT-116 colon; HCC-2998 colon; KM12 colon.
Common to all, as to experiment: NCI-60 one-dose screen, 48 h (100 = growth as untreated, 0 = no growth, -100 = all killed)
Details in all cases: 10 µM unless noted

Consider `CC1=C(CCCOC(=O)CN)C2=C(C)C3(CC3)[C@@](C)(O)C(=O)C2=C1`, for which the growth in the assay with NCI/ADR-RES ovarian was 84.7%; in the assay on T-47D breast, 63.6%; in the assay on BT-549 breast, 65.8%; with MDA-MB-435 melanoma, 101%; in the assay with SW-620 colon, 91.5%; in the assay with MCF7 breast it was 71.1%. Also, the growth in the assay with HCT-116 colon was 71.5%; with HCC-2998 colon it was 85.1%; in the assay with KM12 colon it was 100%.
Consider `CC(=O)OC[C@]1(C)C=C2C(=O)[C@](C)(O)C3(CC3)C(C)=C2[C@H]1O`, for which the growth with NCI/ADR-RES ovarian is -18.7% (active); with T-47D breast, -8.92% (active); in the assay on BT-549 breast, -42.4% (active); in the assay with MDA-MB-435 melanoma, -24.1% (active); in the assay with SW-620 colon it was 0.025% (active); in the assay on MCF7 breast, 1.05% (active). For the same compound, the growth in the assay with HCT-116 colon is 0.12% (active); with HCC-2998 colon, -59.8% (active); in the assay on KM12 colon, 10.4%.
As to `Oc1ccc2c3c1OC1[C@@H](O)CC[C@@]4(O)[C@@H](C2)N(CC2CCC2)CC[C@]314` (some centres undefined), the growth with NCI/ADR-RES ovarian was 102%; in the assay with T-47D breast, 100%; with BT-549 breast, 106%; with MDA-MB-435 melanoma it was 101%; in the assay on SW-620 colon, 104%; in the assay on MCF7 breast, 92.5%. Also, the growth is 99.2% with HCT-116 colon and 104% in the assay on KM12 colon.
On to `O=C(Nc1ccc(O)cc1)C(Cl)(Cl)Cl`, for which the growth in the assay on NCI/ADR-RES ovarian is 99.4%; in the assay with T-47D breast, 89.5%; in the assay with BT-549 breast, 91.2%; with MDA-MB-435 melanoma, 103%; in the assay on SW-620 colon, 110%; in the assay on MCF7 breast it was 99.1%. For the same compound, the growth with HCT-116 colon and in the assay with KM12 colon was 103% each time.
For the compound `COC(=O)[C@@H](C)C[C@H](Cc1ccccc1)NC(=O)c1csc([C@@H](C[C@H](C(C)C)N(C)C(=O)[C@H](C)NC(=O)[C@H]2CCCN2C)OC(C)=O)n1`, the growth in the assay with NCI/ADR-RES ovarian is 92.4%; in the assay on T-47D breast it was 50.9%; in the assay on BT-549 breast, 36.9%; in the assay on MDA-MB-435 melanoma, -27.1% (active); in the assay on SW-620 colon it was 28.5%; in the assay on HCC-2998 colon it was 62.8%. Also, in the assay on KM12 colon, the growth is 30.7%.
Take `CNC(=O)Oc1ccc(N(C)C)cc1C(C)C`: the growth was 107% with NCI/ADR-RES ovarian; 101% in the assay with T-47D breast; 73.6% in the assay on BT-549 breast; 91.7% in the assay with MDA-MB-435 melanoma; 116% in the assay on SW-620 colon; 91% in the assay on MCF7 breast. Also, the growth in the assay on HCT-116 colon is 95.9%; in the assay on KM12 colon, 112%.
Regarding `O=C([O][Hg][CH2]C1COCC([CH2][Hg][O]C(=O)c2ccccc2)O1)c1ccccc1` (centres undefined), the growth in the assay on NCI/ADR-RES ovarian was 106%; in the assay with T-47D breast, 11.4%; in the assay on BT-549 breast it was 97.4%; in the assay with MDA-MB-435 melanoma, 90.2%; in the assay on SW-620 colon it was -91.2% (active); in the assay on MCF7 breast, 20.9%. Moreover, the growth in the assay with HCC-2998 colon is 114%; with KM12 colon, 102%.
For the compound `O=C1CN=C(c2ccc(Cl)cc2)c2sccc2N1`, the growth with NCI/ADR-RES ovarian was 109%; in the assay with T-47D breast, 95.3%; in the assay with BT-549 breast, 103%; in the assay on MDA-MB-435 melanoma it was 109%; with SW-620 colon, 110%; in the assay on MCF7 breast it was 96.5%. Besides, the figures for the growth in the assay on HCT-116 colon, with HCC-2998 colon and in the assay on KM12 colon were 101%, 116% and 103%, respectively.
For `CC1(C)N=C(N)N=C(N)N1c1cccc(CCCCc2ccc(Cl)c(S(=O)(=O)F)c2)c1`, the growth in the assay with NCI/ADR-RES ovarian is 104%; in the assay on T-47D breast, 86.6%; in the assay on BT-549 breast, 51.8%; in the assay on MDA-MB-435 melanoma it was 35.8%; with SW-620 colon it was 30.9%; in the assay on MCF7 breast it was 28.8%. The growth was 17.7% with HCT-116 colon, 35.1% with HCC-2998 colon and 22.3% in the assay on KM12 colon.
On to `O=c1[nH]c2ccc([N+](=O)[O-])cc2c(=O)o1`, for which the growth in the assay with NCI/ADR-RES ovarian was 101%; in the assay with T-47D breast it was 111%; in the assay with BT-549 breast, 95.3%; in the assay on MDA-MB-435 melanoma it was 111%; in the assay with SW-620 colon, 105%; with HCT-116 colon, 103%. Besides, the results for the growth in the assay with HCC-2998 colon and with KM12 colon were 102% and 106%, respectively.
Consider `CCC1CC(O)c2c(O)c3c(c(O)c2C1O)C(=O)c1cccc(O)c1C3=O` (centres undefined) (tested in a mixture with another compound), for which the growth in the assay on NCI/ADR-RES ovarian was -55.4% (active); with T-47D breast, -14.1% (active); in the assay on BT-549 breast, -68.1% (active); with MDA-MB-435 melanoma, -90.3% (active); in the assay on SW-620 colon it was -60.3% (active); in the assay with MCF7 breast, -51% (active). Moreover, the figures for the growth with HCT-116 colon and in the assay on KM12 colon were -39.8% (active) and -38.4% (active), respectively.
Consider `CC12CCC3C(CCC4Cc5[nH]c6ccccc6c5CC43C)C1CCC2O` (centres undefined), for which the growth in the assay with NCI/ADR-RES ovarian is 38.4%; in the assay with T-47D breast, 29.2%; with BT-549 breast, 60.4%; with MDA-MB-435 melanoma, -25.2% (active); in the assay on SW-620 colon it was 11.5%; with MCF7 breast, 5.13% (active). The growth with HCT-116 colon and with KM12 colon was 23.3% each time.
On to `COC1CC2c3ccccc3C1C(C)=[N+]2C` (centres undefined), for which the growth with NCI/ADR-RES ovarian was 78.7%; with T-47D breast, 107%; with BT-549 breast, 87.4%; in the assay on MDA-MB-435 melanoma, 100%; with SW-620 colon, 104%; in the assay on MCF7 breast, 97.3%. Also, the growth in the assay with HCT-116 colon is 103%; in the assay with KM12 colon, 104%.
Turning to `COc1ccc(/C=C\c2cc(OC)c(OC)c(OC)c2)cc1OCC(=O)Nc1nc2ccc(OC(F)(F)F)cc2s1`, the growth was -7.34% (active) in the assay with NCI/ADR-RES ovarian; 22.4% in the assay on T-47D breast; 58.7% with BT-549 breast; -30.2% (active) in the assay on MDA-MB-435 melanoma; 25.1% in the assay on SW-620 colon; 24.3% with MCF7 breast. For the same compound, the growth in the assay with HCT-116 colon is 19.5%; with KM12 colon, 19.2%.
Take `O=C(O)C(Cl)(Cl)C(F)(F)F`: the growth in the assay with NCI/ADR-RES ovarian was 102%; in the assay with T-47D breast, 106%; in the assay with BT-549 breast, 96.9%; with MDA-MB-435 melanoma, 97.7%; in the assay on SW-620 colon, 94.7%; with MCF7 breast, 99.6%. In addition, the growth in the assay with HCT-116 colon is 105%; in the assay on HCC-2998 colon it was 99.9%; with KM12 colon, 102%.
